Test results taken from the supplement of paper PMC11417369.
The full ranking holds about 25,000 sequences; the median of “ln(normalized median fluorescence intensity)” is about 9.7, and the highest 2% start at about 11. Only a selection was taken, and the highest values are over-represented in it overall.

These sequences were tested on PfAP2-HC AP2 domain (GST-tagged) (assay: gcPBM binding intensity (ln(normalized median fluorescence intensity)); higher = stronger DNA binding).
In short: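 Binding of GST-tagged P. falciparum DNA-binding domains, expressed in E. coli and used at about 25 μg on average, was carried out for 1 h in 1× PBS containing 1% milk, 0.2 mg/ml BSA, 0.5% salmon testes DNA and 0.03% Triton X-100. The target was an Agilent 4 × 180k array of primer-extended double-stranded 36-bp intergenic genomic probes plus negative controls, read with Alexa488 anti-GST antibody at 488 nm. Binding intensity is the highest Masliner-normalised natural-log median intensity across replicate spots of either probe orientation.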

| Sequence | gcPBM binding intensity (ln) |
| --- | --- |
| CAATATTTTCATAGATGTACTTTGGACTTATTATAT [XGTACX_site4849] | 9.6 |
| TATGTGTTCAGTATTGCACACACACTCCAAAATAAA [CACACA_site8018] | 10 |
| TAAATAAATTTATACACACACACACCCATATATATA [CACACA_site849] | 10.9 |
| TCATTTCACGGACACACACACACAATATATTTCCTT [CACACA_site6023] | 10.9 |
| AAAAAAAAAAAAAACACACACACAAATACAAATACA [CACACA_site414] | 11.5 |
| ATTAATAAATAAATGACACACACACCCACAAAAAAA [CACACA_site8839] | 11.3 |
| CCCACAGACGGACACACACACACACCGACACATATA [CACACA_site4356] | 11 |
| AAAAAAAAAAAAAATACACACACACCGATATATATA [CACACA_site8142] | 10.6 |
| CATTTACATGCCAACATGCACTGAACAATCTTTATA [GTGCAC_site9797] | 9.68 |
| TTTTGAATATGGATCTTATATATATTAAATAAATAA [CACACA_negctrl_site344] | 9.09 |
| TGATAAATATGGAGCACACACACATAAACATACATA [CACACA_site420] | 10.4 |
| TTTGTTTGTAAAATGTTGCACTTTCTTTTGCTGATA | 9.66 |
| TATACCTATAGACACACACACATATAGATTTATATA [CACACA_site7124] | 11.1 |
| GTTGTTATATAAAATTGTACATAAAAAACAAAATAT [XGTACX_site5313] | 9.66 |
| AATGTACCCACACCCACACACAAACAAATATATATA [CACACA_site2751] | 10.2 |
| AGCACAGACGGACACACACACATATATATATATATA [CACACA_site4341] | 10.8 |
| AAGAAAATAAAAAATAAGCATAATATGATATGATAT [TGCATGCA_negctrl_site196] | 10.1 |
| ATGTCCTATATTAGTACACACATGAAAATATAAATA [CACACA_site7497] | 9.66 |
| TATACATACCCACCCACACACAAAAAAAAAAAAAAA [CACACA_site4632] | 10.2 |

| Sequence | gcPBM binding intensity (ln) |
| --- | --- |
| TTTTTTTAAAACAAAAAAAAAAAAAAAAAAAAAAAA [TGCATGCA_negctrl_site418] | 8.22 |
| GAATATTAAACAAACACACACACATATATTTATATA [CACACA_site7563] | 11.1 |
| ATGTACCTATTTCATACACACACACCCACAAACAAA [CACACA_site8232] | 10.4 |
| AAGCATTTTTTTTAAAGCCTGTTCATCATCCTTACC [CACACA_negctrl_site129] | 9.44 |
| AGTAAGAGGCATTAAGCATGCATATTATTATAAGCA [TGCATGCA_site237] | 9.85 |
| AATAAAAAGAAACACACACACACACCCATATATATA [CACACA_site3589] | 11.5 |
| AAAAAAAATAATTTGCGTACATAAAAATTTATAGGA [XGTACX_site3016] | 9.58 |
| TTTTATTTCAATCCACAAGGGATAAAATAAAGTTTT [CACACA_negctrl_site699] | 9.3 |
| TAATAAATAAGACACACACACATATATATATATTAT [CACACA_site1389] | 10.3 |
| TCTTGATCTTATATATATCTACAATATTTTATACAT [TGCATGCA_negctrl_site569] | 10.2 |
| AATATTTATAAAGACACACAAACAAAAAGGATAAAA [CACACA_site2985] | 10.3 |
| GAATATAAACATATTACACACATCTATCTGTACATT [CACACA_site5114] | 9.97 |
| TACAATCTAAAATACACACACACAAACATATATTTA [CACACA_site3702] | 10.7 |
| GTATGTATAATATACACACTCACAAGCATTCAAATA [CACACA_site267] | 9.76 |
| AAAAATTAAATAAATTTACACACTAATAATTACATA [CACACA_site8260] | 9.63 |
| AAAAAAGAATAGCACACACACATATATAAATATAAA [CACACA_site4518] | 10.5 |
| AAGGTAAACAGACACACACACATACAAAAAAAAAAA [CACACA_site3768] | 10.8 |
| TTTTTTTTTTATGGTACACACACGCGTATGGTTGCA [CACACA_site1876] | 10 |
| AACAATGTTGTACATACACACACACTAATAAAAAAT [CACACA_site8758] | 10.3 |

| Sequence | gcPBM binding intensity (ln) |
| --- | --- |
| CATATACATAAACACACACACACATAAATAAATATA [CACACA_site4864] | 10.6 |
| GTAAAATTAAAAATAACACACAAAAAAAAAAAAAAA [CACACA_site800] | 9.85 |
| TAAAGTATTACAACCACACACACACCCATATATTAT [CACACA_site4159] | 11.1 |
| AAAGATGATAAAATATGTACACACAGTTTATACATT [XGTACX_site8703] | 9.95 |
| ATAATAAGCAAACACACACACACAAAAAAAAAAAAA [CACACA_site720] | 11.6 |
| AAAAAATTATATAAATGTACATTTTGGCTAGACATG [XGTACX_site5977] | 9.71 |
| AACAGACAAAGACACACACACATACATACATACATA [CACACA_site6351] | 10.4 |
| TTTGTAAGTCTTTGTTGTACTCAATAGAATGAAGAA [XGTACX_site8930] | 9.45 |
| TATATACACAGACACACACACACATACACGCACATA [CACACA_site6909] | 10.5 |
| TATATCAAAATACATACACACATTTGTATATACATT [CACACA_site2696] | 10 |
| TATTCTAATATATGCATACACACAAATGTGAATATA [CACACA_site2143] | 9.66 |
| AAAAAAAAAAAAAAAACACACATAAAAATATAATAA [CACACA_site3855] | 9.9 |
| ATATTATATATATACACACACACATGCATGCACATA [CACACA_site7917] | 10.3 |
| TGTATGATAACTATAGTGCATTTGGTAATTTTTCCA | 9.51 |
| AATACATACAGACACACACACACATATATATATATA [CACACA_site3558] | 11.5 |
| ATATATATGTATATAACATGCAACATTTAATAATAA [TGCATGCA_site1018] | 9.85 |
| AATATAAAAATGTTTACACACACACCCAAATATATT [CACACA_site2511] | 10.2 |
| AAGGATATAACATACACACACACACCGATATATATA [CACACA_site6136] | 10.6 |
| TATTTATTTATATAAACACACATAAATATAAATATA [CACACA_site6653] | 9.45 |
